Source: PubChem BioAssay AID1347156 (National Center for Advancing Translational Sciences (NCATS), 2019)
Records with an inconclusive call do not appear. Activity calls are given as the source filed them. Calls come from the whole dose curve; as a rule, active = well fitted cell-killing curve with a large enough effect; inconclusive = small, poorly fitted or top-dose-only effect; inactive = flat fitted curve, though single readings scatter.
% is set by controls: 0 for no effect and ±100 for the full control effect; potency is the fitted concentration of half-maximal effect.

Experiment: DAPI mCherry counterscreen qHTS for Zika virus inhibitors; note: nearly all actives have a fitted effect of over 55% in size
Conditions: Vero cells, DAPI nuclear count cytotoxicity, imaging 48-72 h, infected with Zika reporter virus, MOI 1; series mostly up to 32.6 µM; activity change, negative = cell loss: at the top concentration
In short: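 Vero cells (5,000/well), plated overnight, given compounds then recombinant ZIKV-mCherry at MOI 1 for 48-72 hrs at 37 degrees C; PFA-fixed, Hoechst-stained and imaged; nuclei counted and mCherry-positive cells scored as percent infection.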
For `CC(C)C[C@H](C(=O)O)c1cc(-c2ccc(C(F)(F)F)cc2)cc(-c2ccc(C(F)(F)F)cc2)c1`, the Potency was 11.2 µM (active).
In the case of `O=C(O)c1ccc(NC(=O)c2cn(-c3ccccc3)nc2-c2ccc(Br)cc2)cc1`, the Potency was 35.5 µM (active).
With `O=C(Nc1cccc2c(=O)cc(-c3nn[nH]n3)oc12)c1ccc(OCCCCc2ccccc2)cc1` the Potency was 35.5 µM (active).
For `C[C@H](NC(=O)C(=O)Nc1ccccc1C(C)(C)C)C(=O)N[C@@H](CC(=O)O)C(=O)COc1c(F)c(F)cc(F)c1F`, the “activity change, negative = cell loss” value was -2.7% (inactive).
In the case of `CC1(COc2ccc(CC3SC(=O)NC3=O)cc2)CCCCC1` (stereo not drawn), the Potency was 31.6 µM (active).
In the case of `COc1cc(/C=C(\C#N)C(=O)Nc2nnc(C(F)(F)F)s2)ccc1OCc1ccc(C(F)(F)F)cc1C(F)(F)F`, the Potency was 7.08 µM (active).
With `O=S(=O)(Nc1ccc(O)c(Sc2nc3ccccc3s2)c1)c1cc(Cl)ccc1Cl` the Potency was 35.5 µM (active).
With `Cc1oc2c(cc(NS(=O)(=O)c3ccc(Cl)cc3)c3ccccc32)c1C(=O)OCc1ccccc1` the “activity change, negative = cell loss” value was -13.3% (inactive).
